Bioassay records as filed in PubChem BioAssay.
Sampled rows, rich in hits. Any-hit rate of the full collection: about 9.9%.
SW480 rereplic – A quantitative high throughput screen for small molecules that induce DNA re-replication in SW480 colon adenocarcinoma cells. SW480 DNA re-replication, Hoechst DNA content imaging, 48 h. Potency, µM (highest dose often 46.1 µM), hits mostly activators. hit rate 1.8% among 340,000. AID 624297, 2012; further: nearly all actives have a fitted effect of over 55% in size
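Compounds, transferred as 23 nL by pin tool, were incubated with cells for 48 hr; DNA content per nucleus was then quantified by Hoechst staining and fluorescence plate imaging.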
KB-V1 MDR tox – qHTS assay for MDR1-selective chemotherapeutics: Primary screen using the drug-selected MDR subline cells KB-V1. KB-V1 MDR cells viability, CellTiter-Glo, 72 h. Potency, µM (doses to about 46.1 µM), most hits filed as cytotoxic. hit rate 3.4% among 400,000. AID 1347076, 2019; further: nearly all actives have a fitted effect of over 60% in size
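Drug-selected KB-V1 cells, grown in DMEM lacking phenol red with 10% FBS, receive compound titrations; after three days at 37 degrees C, surviving cell ATP is quantified by CellTiter-Glo luminescence and responses normalized and curve-fitted.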
MCF10A rereplic – A quantitative high throughput screen for small molecules that induce DNA re-replication in MCF 10a normal breast cells | MCF 10A DNA re-replication, Hoechst nuclear intensity, 48 h | hit rate 2.9% among 350,000 | Potency, µM (series often up to 46.1 µM), hits mostly activators | AID 624296, 2012; further: nearly all actives have a fitted effect of over 50% in size
KB-3-1 cytotox – qHTS assay for MDR1-selective chemotherapeutics: Primary screen using the parental adenocarcinoma cell KB-3-1; KB-3-1 viability, CellTiter-Glo ATP luminescence, 72 h; Potency, µM (series often up to 46.1 µM), hits mostly cytotoxic; hit rate 1.4% among 400,000; AID 1347075, 2019; further: nearly all actives have a fitted effect of over 60% in size
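Cytotoxicity measured as CellTiter-Glo luminescence after 72 h at 37 C. Compound titrations were pinned onto drug-naive KB-3-1 parental adenocarcinoma cells grown in DMEM with 10% FBS, and normalized data fitted to concentration-response curves.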
IL1B secr inh – qHTS for Inhibitors of Inflammasome Signaling: IL-1-beta AlphaLISA Primary Screen; THP-1 LPS/ATP IL-1B secretion, AlphaLISA, 16 h; stronger effect = lower value; activity change, % at 57.5 µM; hit rate 4.7% among 360,000; AID 743279, 2014; in the data active means activity change below about -50%; inconclusive means mostly about -30% to -49%
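Secreted IL-1B measured by AlphaLISA bead assay after 16 h compound exposure of THP-1 cells; compounds (final up to 57.5 uM) added 1 h before LPS (250 ng/mL) and ATP (1.25 mM) stimulation; lower signal means less secretion.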
Of the large screens only hits and unclear results are named; the others gave an inactive call; ! = not confirmed by another sample. Unless noted, the call rests on the fitted dose curve; in most records, active means well fitted curve in the direction sought with a large enough effect; inconclusive means small, poorly fitted or top-dose-only effect, or another doubt; inactive means no such curve, though single readings can be large; an effect the other way counts as inactive or inconclusive.

C/C(=N/NC(=O)c1ccc(C(C)(C)C)cc1)c1ccccn1	SW480 rereplic inconclusive, KB-V1 MDR tox inconclusive, MCF10A rereplic inconclusive, KB-3-1 cytotox 2.6µM
COc1ccc(OC)c(-n2c(N)c(C(=O)NCC3CCCO3)c3nc4ccccc4nc32)c1 (stereo unspecified)	SW480 rereplic 16µM, MCF10A rereplic 8.2µM
O=C1C=CC(=O)N1N(c1ccccc1)c1ccccc1	SW480 rereplic inconclusive, MCF10A rereplic 5.2µM, IL1B secr inh inconclusive
COc1ccc(-c2noc(CSc3nnc(-c4ccccc4)n3C)n2)cc1	KB-V1 MDR tox 15µM!
CCc1ccc(NC(=O)CSC2=C(C#N)C(c3ccco3)C3=C(CCCC3=O)N2)cc1 (stereo unspecified)	SW480 rereplic inconclusive, KB-V1 MDR tox inconclusive, MCF10A rereplic 18µM, KB-3-1 cytotox inconclusive, IL1B secr inh -90
Cc1cccc(CN2CCN(C(=O)CCl)CC2)c1	SW480 rereplic inconclusive, KB-V1 MDR tox inconclusive, MCF10A rereplic inconclusive, KB-3-1 cytotox inconclusive, IL1B secr inh -106
CC(CNC(=O)C1CCN(C(=O)N2CCOc3ccc(Cl)cc32)CC1)c1ccccc1 (stereo unspecified)	none (no result: SW480 rereplic, MCF10A rereplic, IL1B secr inh)
CCOC(=O)CN(C(=O)CSc1nnc2c(n1)[nH]c1ccc(OC)cc12)c1ccc(F)cc1	IL1B secr inh -58.8
CCCCC(CC)COC(=O)c1ccccc1O (stereo unspecified)	none (no result: KB-V1 MDR tox, KB-3-1 cytotox, IL1B secr inh)
Cc1ccc(-c2cc3ncc(C(=O)c4cc([N+](=O)[O-])ccc4O)cn3n2)cc1	KB-3-1 cytotox 16µM (no result: SW480 rereplic, MCF10A rereplic, IL1B secr inh)
COc1ccc(N2CCN(C(=O)CSc3nc4nc(C)cc(C)n4n3)CC2)cc1	KB-V1 MDR tox 21µM
Cc1nn(-c2ccccc2)c(C)c1NC(=O)COc1ccccc1C#N	none (no result: SW480 rereplic, MCF10A rereplic)
O=C(COc1cc2oc(=O)c3c(c2cc1Cl)CCC3)NCCCn1ccnc1	MCF10A rereplic 23µM
CSCC[C@H](NC(=O)[C@@H]1Cc2ccccc2CN1)C(=O)Nc1ccc2c(c1)OCCO2	none
COc1ccc2[nH]c(=O)c(CN(Cc3cccs3)C(=S)Nc3cccc(C)c3)cc2c1	KB-V1 MDR tox inconclusive, MCF10A rereplic inconclusive (no result: SW480 rereplic)
NC(=O)CCN1CCN(CCOC2Cc3cc(Cl)ccc3Sc3ccccc32)CC1 (stereo unspecified)	SW480 rereplic inconclusive, KB-V1 MDR tox inconclusive, MCF10A rereplic inconclusive, IL1B secr inh -53
O=C(Nc1ccc(S(=O)(=O)Nc2ncccn2)cc1)C1COc2ccccc2O1 (stereo unspecified)	none
O=c1c2c3c(sc2ncn1/N=C/c1ccc(Br)o1)CCCC3	IL1B secr inh inconclusive
O=C1NC[C@H](Cc2ccccc2)N(C[C@@H]2CCCN2C[C@H](Cc2ccc(O)cc2)N2C[C@H](Cc3ccccc3)N(CC3CCCCCC3)C(=O)C2=O)C1=O	IL1B secr inh -83 (no result: SW480 rereplic, MCF10A rereplic)
O=C(Nc1ncc(Cc2ccc(Cl)cc2Cl)s1)c1ccc([N+](=O)[O-])cc1	KB-V1 MDR tox inconclusive, KB-3-1 cytotox 5.8µM
CCN(CC(=O)Nc1ccc(NC(C)=O)cc1)C(=O)CCCc1nc2ccccc2s1	none
CC(=O)c1c(C)[nH]c(C(=O)OCc2ccccc2F)c1C	KB-V1 MDR tox 4.6µM
Cc1ccc(CNc2nc3cc(-c4ccccc4C)sc3c(=O)n2C)c(C)c1	KB-3-1 cytotox inconclusive (no result: SW480 rereplic, MCF10A rereplic)
C=CCN1C(=O)NC(c2ccc(OC)cc2)(C(F)(F)F)S/C1=C(\C#N)c1nnc(N2CCOCC2)n1-c1ccccc1 (stereo unspecified)	MCF10A rereplic inconclusive, IL1B secr inh -52
C[C@H](CO)N1C[C@H](C)[C@@H](CN(C)C(=O)NC2CCCCC2)Oc2ccc(NC(=O)C3CCCCC3)cc2C1=O	SW480 rereplic inconclusive, MCF10A rereplic inconclusive
Cc1ccc(-c2nc3ncccn3c2Nc2ccccc2C)o1	none
COc1ccc(-c2nnc(SCc3nnc(-c4ccc(Cl)cc4)o3)n2-c2ccccc2)cc1	SW480 rereplic inconclusive, KB-V1 MDR tox 3.7µM, MCF10A rereplic inconclusive, KB-3-1 cytotox inconclusive
Cc1ccc2[nH]c(CSc3nnc(NC(=O)c4ccc(Cl)cc4)s3)cc(=O)c2c1	KB-V1 MDR tox inconclusive (no result: SW480 rereplic, MCF10A rereplic, IL1B secr inh)
COCCNC(=O)CSc1nnc(NC(=O)C2CC(=O)N(c3ccccc3OC)C2)s1 (stereo unspecified)	none
Cc1cccc(CSC(Nc2ccc(F)cc2)=C(C#N)C#N)c1	SW480 rereplic inconclusive, KB-V1 MDR tox inconclusive, MCF10A rereplic 15µM, KB-3-1 cytotox 16µM
CCn1c(SCc2cc(=O)[nH]c3ccccc23)nc2c1c(=O)n(C)c(=O)n2C	KB-V1 MDR tox 16µM
C=CCNC(=O)c1onc(CSc2cccc(C)c2)c1C(=O)O	none
CC1Cc2ccccc2N1C(=O)CN1CCC(n2nnc3cc(C(F)(F)F)ccc32)CC1 (stereo unspecified)	KB-3-1 cytotox inconclusive, IL1B secr inh -58
O=C1Cc2ccccc2C(c2ccc(Br)cc2)N1 (stereo unspecified)	SW480 rereplic inconclusive, KB-V1 MDR tox inconclusive
COc1ccc(C2CC(c3ccccc3F)=NN2c2ccc(S(N)(=O)=O)cc2)cc1 (stereo unspecified)	SW480 rereplic 0.92µM, MCF10A rereplic 2.06µM
Cc1cnc(NC(=O)CSc2ncc(-c3ccccc3)n2Cc2ccco2)s1	KB-V1 MDR tox 21µM, MCF10A rereplic inconclusive
O=C(O)/C=C/c1ccc(OCc2cccc(F)c2)cc1	MCF10A rereplic inconclusive
Cc1ccc2cc(-c3noc(C(C)(C)C)n3)c(=O)[nH]c2c1	KB-V1 MDR tox 18µM
c1cncc(Nc2nc(-c3cccnc3)cs2)c1	none
Cc1cc(NC(=O)C(C)Oc2ccccc2)no1 (stereo unspecified)	none
CC(C)N(C(=O)N1CCN(c2ccnc3cc(Cl)ccc23)CC1)C(C)C	KB-V1 MDR tox inconclusive, MCF10A rereplic 16µM, IL1B secr inh -84
COc1ccc(NC(=O)CN(C)C(=O)c2ccccc2OCC(=O)Nc2cccc(C(F)(F)F)c2)cc1	none
CCn1cc(C(=O)NCc2ccc(Cl)cc2)c(=O)c2cc(S(=O)(=O)N(C)C)ccc21	SW480 rereplic inconclusive, KB-V1 MDR tox 15µM, MCF10A rereplic inconclusive, IL1B secr inh -69
COc1ccc(NC(=O)c2ccc(Cl)c(S(=O)(=O)N3CCc4ccccc4C3)c2)cn1	KB-V1 MDR tox 4.61µM, MCF10A rereplic inconclusive
Cc1nnc(SCC(=O)c2ccc(C(C)C)cc2)s1	KB-V1 MDR tox inconclusive
Cc1cc(C(=O)COC(=O)c2ccc(O)cc2O)c(C)n1-c1ccccc1	KB-V1 MDR tox 16.4µM, MCF10A rereplic inconclusive, KB-3-1 cytotox inconclusive, IL1B secr inh -80.9
CN(C)c1ccc(-c2csc(C(O)c3cccc(Cl)c3)n2)cc1 (stereo unspecified)	none (no result: SW480 rereplic, MCF10A rereplic)
O=C(c1ccccc1NS(=O)(=O)c1cccc([N+](=O)[O-])c1)N1CCCC1	none
CCN(CC)C(=O)Cn1cc(S(=O)(=O)CC(=O)NCc2ccccc2)c2ccccc21	none
